Experimental data taken from PubChem BioAssay (NCI).
Where “and” joins values, the source holds several entries; their conditions need not be identical. Equal values may be shown once. This is part of a sample that, as a whole, favours compounds with a hit. Of some 83,000 tested, about 20% had one in any assay.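 The endpoint reported here, percent growth, reads 100 for growth as untreated, 0 for no net growth and -100 for all cells dead.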 Calls of active or inactive are those of the source.

The molecules below were run on MDA-MB-435 melanoma (assay: NCI-60 one-dose screen, 48 h (100 = growth as untreated, 0 = no growth, -100 = all killed)). Details: 10 µM unless noted.
Method: Growth inhibition of the MDA-MB-435 human Melanoma tumor cell line is measured as a screen for anti-cancer activity. Cells are grown in 96 well plates and exposed to the test compound for 48 hours. Compounds are tested at a single concentration, which is 10^-5 M for most compounds. The reported endpoint is percent growth (GI% or GIPRCNT), where numbers from 0 - 100% represent growth inhibition, and numbers from -100% - 0 represent cell death. For example, a value of 40 represents 60% growth inhibition. A value of 0 means no net growth occurred over the course of the experiment. A value of -40 indicates 40% of cells at the beginning of the experiment died by the end of the experiment. A value of -100 means all cells are dead at the end of the experiment.
NCI-60 Human Tumor Cell Lines Screen was performed using the standard one-dose NCI protocol, which is described in more detail at https://dtp.cancer.gov/discovery_development/nci-60/default.htm.
Compounds with GIPRCNT values below 10 were considered active. Activity score was based on GIPRCNT using the following formula: […]
Score is 0 for GIPRCNT values of 100 or above, 50 for GIPRCNT values of 0, and 100 for GIPRCNT values of -100.
For `O=C1c2c(O)ccc(O)c2C(=O)c2c(NCCNCCO)ccc(NCCNCCO)c21`, the growth was -89.9% (active) and -94.9% (active).
For `COc1cc(C(O)C2C(=O)OCC2C2(c3ccc4c(c3)OCO4)SCCCS2)cc(OC)c1OC` (stereo not given), the growth was 101% (inactive).
With `c1ccc(-c2nc3ccccc3s2)cc1` the growth was 110% (inactive).
`Nc1ccc2c(O)cc(S(=O)(=O)O)cc2c1` was tested, and the growth was 104% (inactive) and 113% (inactive).
`O=C(O)/C=C\C(=O)Nc1cccc2ccccc12` was tested, and the growth was 113% (inactive) and 103% (inactive).
`COc1ccc(N/C=C/C2=[N+](C)c3ccccc3C2(C)C)c(OC)c1` was tested, and the growth was 95% (inactive).
For `O=C1OC(C(O)C(O)CO)C(O)=C1O` (stereo not given), the growth was 114% (inactive) and 109% (inactive).
For `O=c1n(CC2CO2)c(=O)n(CC2CO2)c(=O)n1CC1CO1` (stereo not given), the growth was 82.9% (inactive).
In the case of `Oc1ccc(Cc2ccccc2Cl)c(O)c1`, the growth is reported as 107% (inactive).
`NC(=O)NCCCC(N)C(=O)O` (stereo not given) was tested, and the growth was 107% (inactive).
`CC(=O)NCC(=O)c1ccc([N+](=O)[O-])cc1` was tested, and the growth was 104% (inactive).
For `c1ccc2c(c1)OC1OC2Oc2ccccc21`, the growth was 115% (inactive).
For `NN1CCOC(c2ccccc2)C1` (stereo not given), the growth was 106% (inactive).
For `CC1CCC2(C(=O)O)CCC3(C)C(=CCC4C5(C)CCC(O)C(C)(C)C5CCC43C)C2C1C` (stereo not given), the growth was 59.8% (inactive) and 103% (inactive).
For `CC(C)NC(=O)N/C=C(\C#N)C(N)=O`, the growth was 92.6% (inactive).
`NC(Cc1c[nH]c2ccccc12)C(=O)O` (stereo not given) was tested, and the growth was 98.9% (inactive) and 105% (inactive).
In the case of `O=C1CSC2=NCCN12`, the growth is reported as 71.5% (inactive) and 70.6% (inactive).
`Cn1cnc([N+](=O)[O-])c1Sc1ncn[nH]1` was tested, and the growth was 101% (inactive).
For `Cl`, the growth was 101% (inactive).
With `CCN(CCNS(C)(=O)=O)c1ccc(N)c(C)c1` the growth was 28.9% (inactive) and 76.5% (inactive).
`CCCCNc1ccc(Nc2ccccc2)cc1` was tested, and the growth was 71.8% (inactive).
With `CC1CCC2(OC1)OC1CC3C4CC=C5CC(O)CCC5(C)C4CCC3(C)C1C2C` (stereo not given) the growth was 116% (inactive).
For `CC(C)C(C)(C)c1ccc(O)cc1`, the growth was 106% (inactive).
In the case of `CCCCCCCCCCNC(=O)CI`, the growth is reported as 9.57% (active).
`CC(C)NCC(O)c1ccc(O)c(O)c1` (stereo not given) was tested, and the growth was 104% (inactive) and 105% (inactive) and 101% (inactive).
`Cc1cc2ccccc2cn1` was tested, and the growth was 101% (inactive) and 106% (inactive).
With `CC1(C)COC(=S)N1` the growth was 101% (inactive).
For `COc1ccc(C(=O)CC(c2ccccc2)C(C#N)c2ccccc2)cc1` (stereo not given), the growth was 78.9% (inactive).
With `O=[N+]([O-])c1cccc(SSc2cccc([N+](=O)[O-])c2)c1` the growth was 102% (inactive).
In the case of `Cc1cc(-c2cc(C)c(O)c(C)c2)cc(C)c1O`, the growth is reported as 8.38% (active).
`CN(C)CC1CCCCCC(CN(C)C)C1=O` (stereo not given) was tested, and the growth was 81.2% (inactive).
In the case of `NC1CCC(C(=O)O)CC1` (stereo not given), the growth is reported as 106% (inactive).
With `OC1COC(OCc2ccccc2)C(O)C1O` (stereo not given) the growth was 104% (inactive).
In the case of `O=C1OC(c2ccccc2)=N/C1=C\c1ccccc1`, the growth is reported as 109% (inactive).
With `CCCCCCCCCCCCCCCCC(C(=O)O)C(O)(CC(=O)O)C(=O)O` (stereo not given) the growth was 102% (inactive) and -33.7% (active).
For `O=C(Cc1ccccc1)c1ccc(O)c(Cl)c1`, the growth was 41.3% (inactive).
`CC(C)(O)C(=O)O` was tested, and the growth was 107% (inactive).
For `CN1CNC(=O)NC1`, the growth was 106% (inactive) and 115% (inactive).
For `CC1CCC(C(C)C)C(NNC(N)=O)C1` (stereo not given), the growth was 101% (inactive).
In the case of `CCc1cc(C)cc(O)c1`, the growth is reported as 113% (inactive).
